These results are taken from PubChem BioAssay (Tox21).

Several values for one entry are separate records, joined by “and”; a condition that tells them apart may be missing. Equal entries are not always repeated. Inconclusive results are not listed. Activity calls are given as the source filed them. Unless noted, calls come from the whole dose curve; as a rule, active = well fitted curve in the direction sought with a large enough effect in the repeat runs; inconclusive = weak or mixed curves; inactive = no such curve, though single readings can be large; an effect the other way counts as inactive or inconclusive.

A short description of assay [1]: qHTS assay to identify small molecule agonists of the constitutive androstane receptor (CAR) signaling pathway - cell viability counter screen (AID 1224836). Note: nearly all actives have a fitted effect of over 45% in size. Summed up:
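Counter screen multiplexed with the CAR reporter readout: HepG2 cells co-transfected with hCAR and the CYP2B6-2.2kb construct receive a 15-concentration compound series and 0.75 uM PK11195 (final), then CellTiter-Fluor fluorescence is read after 23 h.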
For orientation: Quantitative high-throughput screening tests each substance at several concentrations.

Assay [2] addresses Nuclear receptor subfamily 1 group I member 3 (Homo sapiens) (UniProt Q14994). The experiment in a line: qHTS assay to identify small molecule antagonists of the constitutive androstane receptor (CAR) signaling pathway (AID 1224838). Note: nearly all actives have a fitted effect of over 40% in size. In short, it runs like this:
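CITCO-stimulated (50 nM final) HepG2 cells stably transfected with hCAR and CYP2B6-2.2kb luciferase were exposed to compounds at 15 concentrations for 24 h at 37 C/5% CO2. A luciferase reagent was added and luminescence recorded after 30 min.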

Assay [3] shares this target. The experiment in a line: qHTS assay to identify small molecule agonists of the constitutive androstane receptor (CAR) signaling pathway (AID 1224839). Note: nearly all actives have a fitted effect of over 15% in size. In short, it runs like this:
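A 15-concentration quantitative screen uses HepG2 cells co-transfected stably with human CAR and CYP2B6-2.2kb reporter. Treatment lasts 24 h with 0.75 uM PK11195 final present; ONE-Glo luminescence is the signal.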

A short description of assay [4]: qHTS assay to identify small molecule antagonists of the estrogen related receptor signaling pathway with the pleiotropic PPARgamma coactivator (PGC) from Tox21 10K library - cell viability counter screen (AID 1224840; active = well fitted cell-killing curve with a large enough effect in the repeat runs, not every such curve was filed as active; note: nearly all actives have a fitted effect of over 40% in size). In short, it runs like this:
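Viability counter screen, PGC/ERR cells: 17.5 h compound exposure at 37 C, CellTiter-Fluor fluorescence endpoint.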

Assay [5] is described as follows: qHTS assay to identify small molecule antagonists of the estrogen related receptor signaling pathway with the pleiotropic PPARgamma coactivator (PGC) from Tox21 10K library (AID 1224841; call rule not given here; note: actives are mostly falling curves and most rising ones were filed inactive; nearly all actives have a fitted effect of over 50% in size). Summed up: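 In the PGC/ERR line, DMSO solutions of test chemicals are pin-delivered to 2,000 cells/well six hours after dispensing. Following eighteen hours' incubation, One-Glo reagent is added and luminescence recorded.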

Assay [6] in a line: qHTS assay to identify small molecule agonists of the estrogen related receptor signaling pathway with the pleiotropic PPARgamma coactivator (PGC) from Tox21 10K library (AID 1224842). Note: nearly all actives have a fitted effect of over 15% in size. Summed up:
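Luminescence from One-Glo (30 min, room temperature) measured after PGC/ERR cells had 18 h at 37 C with pinned compound (23 nL in DMSO). Cells had been seeded at 2,000 per well and pre-incubated 6 h.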

Assay [7] concerns the target Thyrotropin receptor (Homo sapiens) (UniProt P16473). The experiment in a line: qHTS assay to identify small molecule agonists of the thyroid stimulating hormone receptor (TSHR) signaling pathway (AID 1224843; calls by dose curve; note: nearly all actives have a fitted effect of over 45% in size). Summed up:
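A cell-based cAMP HTRF format was run in TSHR-transfected HEK293 cells, 800 per well. Treatment: 30 min, room temperature. Detection: 1 h with labelled cAMP and anti-cAMP cryptate. Concentration-response over 15 points, three replicates.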

Assay [8] can be described thus: qHTS assay to identify small molecule agonists of H2AX (AID 1224845; active = well fitted activation curve with a large enough effect in the signal ratio in the repeat runs, not every such curve was filed as active; the % refers to the signal ratio). Summed up:
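Phospho-H2AX Ser139 measured by HTRF (ex 320 nm; em 665 and 620 nm) after 24 hr antibody incubation. Compounds, 15 concentrations, 0.76% DMSO, were applied to CHO-K1 cells for 3hr at 37C before lysis.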

A short description of assay [9]: qHTS assay to identify small molecule antagonists of the estrogen related receptor (ERR) signaling pathway from Tox21 library (AID 1224848). Note: nearly all actives have a fitted effect of over 50% in size. In short, it runs like this: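 ERR cell line, 2,000 cells/well. 6 h settle, then compound (DMSO) added; 18 h at 37 C; ONE-Glo luminescence after 30 min RT.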
A short description of assay [10]: qHTS assay to identify small molecule agonists of the estrogen related receptor (ERR) signaling pathway from Tox21 library (AID 1224849; calls by dose curve; note: nearly all actives have a fitted effect of over 15% in size). The conditions noted are these: ERR reporter cell line, ONE-Glo luciferase, 18 h. Summed up: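 Reporter cells (ERR, NTP source) treated with Tox21 10K compounds 18 h, 37 C. Readout: ONE-Glo luminescence, 30 min RT.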
Assay [11] is described as follows: qHTS RealTime-Glo MT Cell Viability Assay in HepG2 cells - 24 hour (AID 1224867). Note: nearly all actives have a fitted effect of over 50% in size. In short, it runs like this: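 Tox21 10K library screened in qHTS format on HepG2 cells carrying RealTime-Glo reagents. Compounds were added after a 5 h preincubation, and the luminescent signal from continuous culture was measured repeatedly during 40 h treatment.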
Assay [12] is described as follows: qHTS RealTime-Glo MT Cell Viability Assay in HEK293 cells - 32 hour (AID 1224868). Note: top concentration of the series differs between compounds; nearly all actives have a fitted effect of over 50% in size. In short, it runs like this: (§1)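 Luminescence generated by NanoLuc from substrate produced by living HEK293 cells served as the viability signal. Each value reflects the reading at its stated time point during continuous 40 h compound exposure at 37 C.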
Assay [13] in a line: A CellTox Green Cytotoxicity Assay to monitor cytotoxicity in HEK293 cells - 0 hour (AID 1224869). Note: nearly all actives have a fitted effect of over 50% in size. Summed up: (§2)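 Homogeneous no-lysis format: HEK293 cell suspension mixed with CellTox Green reagent, seeded, incubated 5 h at 37 C/5% CO2, then dosed by pintool with compound in DMSO.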
Assay [14] in a line: qHTS RealTime-Glo MT Cell Viability Assay in HepG2 cells - 40 hour (AID 1224870). Note: nearly all actives have a fitted effect of over 50% in size. Summed up:
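Real-time viability: cells seeded at 600 per well together with NanoLuc and cell-permeant prosubstrate, compounds added after 5 h incubation. Luminescence tracked at 0, 8, 16, 24, 32 and 40 h of exposure.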

The nature of assay [15]: A CellTox Green Cytotoxicity Assay to monitor cytotoxicity in HEK293 cells - 40 hour (AID 1224871). Note: nearly all actives have a fitted effect of over 45% in size. Summed up:
as §2

The nature of assay [16]: qHTS RealTime-Glo MT Cell Viability Assay in HEK293 cells - 16 hour (AID 1224872). Summed up:
as §1

Assay [17] in a line: qHTS assay to identify small molecule antagonists of the constitutive androstane receptor (CAR) signaling pathway - cell viability counter screen (AID 1224837). Note: nearly all actives have a fitted effect of over 45% in size. Summed up:
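In quantitative HTS format, compounds at 15 concentrations were applied to HepG2 cells double-transfected with hCAR and CYP2B6-2.2kb under 50 nM CITCO stimulation; live-cell protease activity was read after 23 hr via CellTiter-Fluor.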

Assay [18] can be described thus: qHTS assay to identify small molecule agonists of the hypoxia (HIF-1) signaling pathway - cell viability counter screen (AID 1224844; calls by dose curve; note: nearly all actives have a fitted effect of over 50% in size; note: potency is the fitted concentration of half-maximal effect). In short, it runs like this:
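Same wells as the HIF-1 reporter screen; ME-180 cells carrying HRE-bla, 17 hr treatment at 37C; CellTiter-Glo luminescence read after 30 min at room temperature.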

Assay [19] can be described thus: qHTS assay to identify small molecule agonists of H2AX - cell viability counter screen (AID 1224847; calls by dose curve; note: top concentration of the series differs between compounds; nearly all actives have a fitted effect of over 30% in size). Summed up: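 We seed wild-type CHO-K1 cells overnight, treat them for 3 hr at 37C with compounds in 15-concentration series, and quantify remaining viability by CellTiter-Glo luminescence.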
The nature of assay [20]: qHTS assay to identify small molecule agonists of the hypoxia (HIF-1) signaling pathway (AID 1224846; active = well fitted activation curve with a large enough effect in the signal ratio in the repeat runs, not every such curve was filed as active; the % refers to the signal ratio). Summed up:
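In ME-180 cells bearing an HRE-bla construct, 17 h treatment with DMSO-dissolved compounds at 37C was followed by CCF4-AM loading to quantify reporter induction.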
% is set by controls: 0 for no effect and ±100 for the full control effect.

Nuclear receptor subfamily 1 group I member 3 (Homo sapiens), sequence (Q14994 whole entry, looked up): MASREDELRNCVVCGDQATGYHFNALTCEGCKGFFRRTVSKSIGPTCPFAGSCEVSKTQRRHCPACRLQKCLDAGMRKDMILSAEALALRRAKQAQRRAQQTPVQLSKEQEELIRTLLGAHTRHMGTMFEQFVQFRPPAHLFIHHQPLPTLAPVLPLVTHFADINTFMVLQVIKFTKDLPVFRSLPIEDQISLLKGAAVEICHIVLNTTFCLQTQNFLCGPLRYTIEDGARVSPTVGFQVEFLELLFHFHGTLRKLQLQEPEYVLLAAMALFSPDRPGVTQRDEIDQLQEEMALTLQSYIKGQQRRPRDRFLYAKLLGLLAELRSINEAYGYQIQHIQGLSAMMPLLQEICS
Thyrotropin receptor (Homo sapiens), sequence (P16473 whole entry, looked up): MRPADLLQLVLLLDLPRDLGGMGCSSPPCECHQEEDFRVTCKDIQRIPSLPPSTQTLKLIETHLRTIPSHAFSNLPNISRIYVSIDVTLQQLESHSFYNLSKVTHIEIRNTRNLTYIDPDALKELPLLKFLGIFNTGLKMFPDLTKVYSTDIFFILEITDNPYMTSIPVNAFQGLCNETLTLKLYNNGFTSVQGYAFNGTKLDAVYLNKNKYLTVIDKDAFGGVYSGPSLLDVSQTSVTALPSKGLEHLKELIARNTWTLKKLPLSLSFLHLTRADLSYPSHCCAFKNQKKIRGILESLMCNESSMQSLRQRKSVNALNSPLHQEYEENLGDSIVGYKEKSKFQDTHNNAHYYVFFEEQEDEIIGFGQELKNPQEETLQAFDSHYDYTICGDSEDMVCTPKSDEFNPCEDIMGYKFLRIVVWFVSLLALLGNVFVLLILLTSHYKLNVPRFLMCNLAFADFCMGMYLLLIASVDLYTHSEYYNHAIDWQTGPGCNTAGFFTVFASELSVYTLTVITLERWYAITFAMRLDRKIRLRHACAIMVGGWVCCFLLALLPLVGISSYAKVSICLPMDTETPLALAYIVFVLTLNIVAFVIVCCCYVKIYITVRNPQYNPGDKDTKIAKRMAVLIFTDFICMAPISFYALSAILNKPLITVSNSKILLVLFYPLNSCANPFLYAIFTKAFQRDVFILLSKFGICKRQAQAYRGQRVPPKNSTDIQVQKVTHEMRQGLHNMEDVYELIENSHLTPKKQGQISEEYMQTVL

On to `C1COC(NC(C2CC2)C2CC2)=N1`, for which the Potency result in assay [1], in [2], in assay [3], in assay [4], in assay [5] and in assay [6] was “inactive” each time. The Potency result in assay [7], in assay [8], in assay [9], in [11], in assay [12] and in assay [13] was “inactive” in each case. Besides, the Potency entry in assay [14], in assay [15] and in assay [16] was “inactive” each time. The activity change, positive = activation in assay [10] (at 42.5 µM (top of the series)) was -1.34% (inactive).

Turning to `NC12CC3CC(CC(C3)C1)C2`, the Potency entry in assay [1], in assay [17], in [4], in assay [18], in assay [8] and in assay [11] was “inactive” each time. Also, the Potency result in [13], in [14], in assay [15] and in assay [16] was “inactive” throughout.

For `CC(N)=O`, the Potency entry in assay [1], in [17], in [4], in assay [7], in [18] and in assay [8] was “inactive” each time. Also, the Potency result in [19], in assay [11], in assay [13], in [14], in assay [15] and in [16] was “inactive” each time.

In the case of `CO[Si](OC)(OC)c1ccccc1`, the Potency entry in assay [1], in assay [2], in assay [3], in assay [4], in [5] and in assay [6] was “inactive” each time. For the same molecule, the Potency entry in assay [7], in assay [18], in assay [8], in [20], in assay [9] and in assay [11] was “inactive” in each case. For the same molecule, the Potency entry in assay [12], in assay [13], in [14], in assay [15] and in [16] was “inactive” throughout. In [10] (at 92.4 µM (top of the series)), the activity change, positive = activation was 18% (inactive).

On to `O=S(=O)(O)c1ccc2nc(-c3ccccc3)[nH]c2c1`, for which the Potency entry in assay [1], in assay [2], in [3], in assay [4], in assay [5] and in assay [7] was “inactive” each time. Moreover, the Potency entry in assay [8], in assay [20], in [9], in assay [11], in [12] and in assay [13] was “inactive” each time. Further, the Potency result in [14], in assay [15] and in assay [16] was “inactive” throughout. For the same molecule, the Potency in [18] is 18.6 µM (active) and 10.7 µM (active). The activity change, positive = activation in [10] (at 42.5 µM (top of the series)) was 2.03% (inactive); in [10] (at 92.4 µM (top of the series)), -3.59% (inactive).

As for `COc1nc(C)nc(Cl)c1NC1=NCCN1`, the Potency result in assay [1], in assay [17], in [4], in [7], in assay [8] and in assay [19] was “inactive” in each case. Further, the Potency result in [11], in assay [13], in assay [14], in [15] and in [16] was “inactive” in each case.

`COC(c1ccccc1)(c1ccccc1)[C@H](Oc1nc(C)cc(C)n1)C(=O)O`: the Potency result in assay [1], in assay [2], in assay [3], in assay [4], in assay [5] and in [7] was “inactive” in each case. Further, the Potency result in assay [18], in assay [8], in assay [20], in assay [19], in assay [9] and in assay [11] was “inactive” in each case. Also, the Potency entry in assay [12], in [13], in assay [14], in assay [15] and in assay [16] was “inactive” throughout. Besides, the activity change, positive = activation in [10] (at 42.5 µM (top of the series)) is 0.278% (inactive).
